Results on 14 sequences are retold here after the supplement of paper PMC6555819.

What all share (assay): PBM binding z-score (relative to random genomic background probes); higher = stronger binding; sequences stand for … in GC…GCGATTGACAGCGTAGAATGAAGG
The test system of experiment [1] is RARb homodimer (NR concentration 270 nM). The gist of the method: (§1)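 Antibodies against each partner of ligand-free nuclear receptor dimers (one per run) detected binding on custom Agilent 4×180K protein-binding microarrays after 1 h incubation. The double-stranded probes had 34-nt variable regions carrying direct-repeat seeds, single-nucleotide variants, half-site ablations and random human genomic background sequences. Binding z-scores, from regression-normalized fluorescence, use the random background probes as reference.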

The subject of experiment [2] is RARg:RXRa (NR concentration 270 nM, RXRa partner concentration 90 nM). The method, boiled down:
as §1

The subject of experiment [3] is RARg homodimer (NR concentration 270 nM). The gist of the method:
as §1

Experiment [4] has as its system RXRa DBDmut IVT, anti-RXR (DBD mutation: RXRa K156A/R161A, NR concentration 90 nM). The method, boiled down: as §1
The subject of experiment [5] is RXRa homodimer (NR concentration 180 nM). The method, boiled down:
as §1

The subject of experiment [6] is THRa:RXRa (NR concentration 90 nM, RXRa partner concentration 90 nM). The method, boiled down: as §1
Experiment [7] has as its system THRa homodimer (NR concentration 90 nM). The method, boiled down:
as §1

In experiment [8] the test system is VDR homodimer (NR concentration 270 nM). The gist of the method:
as §1

For the sequence CGACCTAGGTCATTGACAGGACAGTGAATAGTAA, the PBM binding z-score was found to be 3.01 in experiment [1]; 5.2 in experiment [2]; 4.67 in experiment [3]; 2.83 in experiment [4]; 3.09 in experiment [5]; 3.2 in experiment [6]. Also, the results for the PBM binding z-score in experiment [7] and in experiment [8] were 0.892 and 1.47, respectively.
Consider GCGGCTAGGTCAGGTTGGTCAGCTAACGGGTACG, for which the PBM binding z-score in experiment [1] was determined as 2.8; in experiment [2], 2.47; in experiment [3] it was 3.36; in experiment [4] it was 0.271; in experiment [5] it was 1.07; in experiment [6] it was 1.85. Also, the PBM binding z-score in experiment [7] amounted to 0.788; in experiment [8] it was 0.247.
For the sequence CGCCCAAGGTCAGAGAGGTCAGTGAATGCCGAGT, the PBM binding z-score was found to be 5.43 in experiment [1]; 6.31 in experiment [2]; 6.93 in experiment [3]; 3 in experiment [4]; 5.42 in experiment [5]; 4.15 in experiment [6]. The PBM binding z-score in experiment [7] stood at 2.33; in experiment [8], 5.31.
As for CCGACTGGGTCAAGGTTACCATAACGCACAGCCA, the PBM binding z-score in experiment [1] amounted to 3.15; in experiment [2], 3.98; in experiment [3] it was 4.05; in experiment [4] it was 0.852; in experiment [5] it was 3.59; in experiment [6], 2.83. The PBM binding z-score in experiment [7] worked out at 1.51; in experiment [8], 1.02.
Turning to GCTCGGAGGACAAGGTTAGAGCTTTGTCCGTAGA, the PBM binding z-score in experiment [1] is 0.733; in experiment [2] it was 0.376; in experiment [3], 1.01; in experiment [4], -0.384; in experiment [5] it was 0.102; in experiment [6], 1.28. Besides, the PBM binding z-score in experiment [7] is -0.0516; in experiment [8], -0.796.
Consider CCGAGTAAGTTATGGGGCATTCAGGCAACGGTGA, for which the PBM binding z-score in experiment [1] is 0.181; in experiment [2], -0.241; in experiment [3] it was -0.0978; in experiment [4] it was 0.0937; in experiment [5], -0.299; in experiment [6], 0.0579. In addition, the PBM binding z-score in experiment [7] is -0.117; in experiment [8], -0.0157.
Regarding ATCGAGAGGTCGACGAGGTGAGTATACACCGTTT, the PBM binding z-score stood at 1.94 in experiment [1]; 3.1 in experiment [2]; 2.85 in experiment [3]; 1.07 in experiment [4]; 3.46 in experiment [5]; 3.58 in experiment [6]. Besides, the values for the PBM binding z-score in experiment [7] and in experiment [8] were 0.777 and 1.52, respectively.
On to ACTAGCAGGCCAAGTTTGGCTCACTCAAACAAAG, for which the PBM binding z-score in experiment [1] was -0.243; in experiment [2], -0.36; in experiment [3] it was -0.0918; in experiment [4], -0.118; in experiment [5], -0.415; in experiment [6], -0.267. The PBM binding z-score in experiment [7] is -0.863; in experiment [8] it was -0.448.
Regarding CCGACTAGGGCAAGGTTACCATAACGCACAGCCA, the PBM binding z-score was found to be 1.42 in experiment [1]; 1.33 in experiment [2]; 1.66 in experiment [3]; 0.121 in experiment [4]; 1.08 in experiment [5]; 1.23 in experiment [6]. Further, the PBM binding z-score in experiment [7] turned out to be 0.242; in experiment [8] it was 0.0806.
Regarding CCTATTAGTTGACCATAATGGCAACCGAAGCTCG, the PBM binding z-score in experiment [1] is 0.786; in experiment [2], 0.589; in experiment [3], 0.606; in experiment [4], 0.918; in experiment [5] it was 0.421; in experiment [6], 0.384. Besides, the PBM binding z-score in experiment [7] was found to be 0.631; in experiment [8], 1.12.
For the sequence AATACAGGGGCACTAGGCCAGAGTAGGTACGAAT, the PBM binding z-score in experiment [1] turned out to be 0.82; in experiment [2], 0.814; in experiment [3], 0.835; in experiment [4], 0.764; in experiment [5] it was 0.611; in experiment [6], 0.473. The PBM binding z-score in experiment [7] was -0.285; in experiment [8] it was 0.185.
Regarding CCGACTGGTGCATAAGGTTACCATAAGCCAGCCC, the PBM binding z-score amounted to 1.25 in experiment [1]; 0.548 in experiment [2]; 0.37 in experiment [3]; 0.0565 in experiment [4]; 0.963 in experiment [5]; 1.99 in experiment [6]. For the same sequence, the figures for the PBM binding z-score in experiment [7] and in experiment [8] were 1.58 and 0.347, respectively.
Consider ATCGAAAGGTCGAAGGTGAGTATACCCACCCGAA, for which the PBM binding z-score stood at 2.51 in experiment [1]; 4.29 in experiment [2]; 3.81 in experiment [3]; 0.771 in experiment [4]; 5.16 in experiment [5]; 2.27 in experiment [6]. The PBM binding z-score in experiment [7] was -0.0349; in experiment [8], 0.804.
As to CCTACTGGGCCATCAGGTCTTTGATATCAACGTT, the PBM binding z-score was 0.24 in experiment [1]; -0.0925 in experiment [2]; -0.00289 in experiment [3]; -0.126 in experiment [4]; -0.274 in experiment [5]; 0.487 in experiment [6]. The figures for the PBM binding z-score in experiment [7] and in experiment [8] were 0.437 and -0.123, respectively.
